Compound activity: PubChem BioAssay, National Center for Advancing Translational Sciences (NCATS)
LMNA splice mod: qHTS Assay for Modulators of Lamin A Splicing; HeLa LMNA splicing GFP/RFP minigene ratio, 48 h; Potency, µM (top dose mostly 46.1 µM), hits mostly inhibitors; actives 0.01% (n = 200,000); AID 1487, 2009; active = well fitted inhibition curve with a large enough effect in the signal ratio, with a control signal flat, not every such curve was filed as active; inconclusive = small, poorly fitted or top-dose-only effect, or effect the other way, or a change in a side signal; the % refers to the signal ratio
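S3 HeLa stable clones carrying a lamin A-EGFP splicing minigene plus DsRed2 were seeded at 600 cells/well in Opti-MEM with 2% FBS, pin-dosed and incubated 48 h at 37°C. Acumen cytometry (488 nm) gave the GFP/RFP total-intensity ratio.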
ALDH1A1 inh: qHTS Assay for Inhibitors of Aldehyde Dehydrogenase 1 (ALDH1A1); Purified ALDH1A1, NADH fluorescence, propionaldehyde substrate; Aldehyde dehydrogenase 1A1 (Homo sapiens), P00352; Potency, µM (highest dose often 75.3 µM), actives largely listed as inhibitors; actives 7.3% (n = 220,000); AID 1030, 2008
Target sequence (P00352 whole entry, looked up): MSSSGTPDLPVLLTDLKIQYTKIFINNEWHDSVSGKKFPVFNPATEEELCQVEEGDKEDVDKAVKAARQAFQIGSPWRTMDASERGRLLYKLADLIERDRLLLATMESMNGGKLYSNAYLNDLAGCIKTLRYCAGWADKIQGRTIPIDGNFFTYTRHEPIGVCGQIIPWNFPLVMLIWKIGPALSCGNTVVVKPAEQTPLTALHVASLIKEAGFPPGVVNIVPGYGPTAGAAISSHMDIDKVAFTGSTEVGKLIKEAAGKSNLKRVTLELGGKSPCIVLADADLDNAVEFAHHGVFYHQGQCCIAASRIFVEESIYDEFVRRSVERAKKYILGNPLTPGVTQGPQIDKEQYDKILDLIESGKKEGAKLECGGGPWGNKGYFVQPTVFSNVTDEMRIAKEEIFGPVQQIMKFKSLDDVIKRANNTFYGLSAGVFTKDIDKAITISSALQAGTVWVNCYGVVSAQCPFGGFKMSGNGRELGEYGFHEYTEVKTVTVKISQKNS
12-hLO inh: qHTS Assay for Inhibitors of 12-hLO (12-human lipoxygenase). Polyunsaturated fatty acid lipoxygenase ALOX12 (Homo sapiens), P18054. purified 12-hLO, xylenol orange hydroperoxide absorbance. Potency, µM (series often up to 57.1 µM), most hits filed as inhibitors. actives 0.12% (n = 150,000). AID 1452, 2008; active = well fitted inhibition curve with a large enough effect; inconclusive = small, poorly fitted or top-dose-only effect; also: nearly all actives have a fitted effect of over 55% in size
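Lipoxygenase turnover measured by absorbance at 573 and 405 nm after Fe-XO development. Human 12hLO 150 nM, arachidonate 40 uM, pH 7.0 Hepes buffer with detergent; 15 min compound preincubation, 30 min reaction.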
HPGD block: qHTS Assay for Inhibitors of HPGD (15-Hydroxyprostaglandin Dehydrogenase) | 15-hydroxyprostaglandin dehydrogenase [NAD(+)] (Homo sapiens), P15428 | purified HPGD, NADH fluorescence kinetic, PGE2 substrate | Potency, µM, hits mostly inhibitors | actives 4.3% (n = 150,000)
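NADH formation kinetics: reaction with 30 uM PGE2 and 1 mM NAD+ (final), 20 nM enzyme, Tris-HCl pH 8 with Tween 20, after 15 min compound preincubation at room temperature. Fluorescence change, last versus first of five reads.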
PNC inhibitor: High Content Assay for Compounds that inhibit the Assembly of the Perinucleolar Compartment; PC3M PTB-GFP, PNC prevalence imaging, 16 h; hits give low values; activity change (PNC), negative = inhibition, % at 10 µM; actives 3.1% (n = 140,000);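 active = readout at or below -70, meaning at least 70% loss of cells showing the perinucleolar compartment, a nuclear body marking cancer cells; inconclusive = readout between -30 and a set limit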
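Compounds are pinned in duplicate onto adhered PC3M cells stably expressing GFP-tagged PTB and incubated 16 h at 37 C. Cells are then fixed, nuclei stained with Hoechst, and PNC-positive cells counted.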
Each line names hits and unclear results; the compound was inactive in the other large screens. Shown are actives, neighbours in structure and some others; about 10% of the full set was active somewhere. Unless noted, calls follow the shape of the dose curve; as a rule, active = well fitted inhibition curve with a large enough effect (not every such curve was filed as active); inconclusive = small, poorly fitted or top-dose-only effect, or another doubt; inactive = no such curve, though single readings can be large or run the other way.

Cc1ccc(-n2nnc3c(=O)n(Cc4cccc(C)c4)cnc32)cc1	LMNA splice mod inconclusive, HPGD block 4µM
CC(C)c1ccc(/C=C/C(=O)NCc2ccc(S(N)(=O)=O)cc2)cc1	ALDH1A1 inh 28.2µM (no result: 12-hLO inh, HPGD block, PNC inhibitor)
Cc1ccc(CNC(=O)c2nnc(Cc3cccc(F)c3)o2)cc1	none (no result: ALDH1A1 inh, 12-hLO inh, HPGD block, PNC inhibitor)
C[C@H](C(=O)c1ccncc1)c1ccccn1	none (no result: LMNA splice mod, PNC inhibitor)
CC1(C)CC(NC(=O)C23CCC(C)(/C(=N/O)C2)C3(C)C)CC(C)(C)N1 (configuration not stated)	PNC inhibitor -118
COc1cccc(C(=O)/C=C/c2ccc(OCC#N)c(OC)c2)c1	LMNA splice mod inconclusive, ALDH1A1 inh 8.91µM
CC(=O)c1cccc([N+](=O)[O-])c1	ALDH1A1 inh 28µM (no result: LMNA splice mod, PNC inhibitor)
C/C(=N\Nc1nnc(-c2ccccc2)c(-c2ccccc2)n1)c1cccc([N+](=O)[O-])c1	LMNA splice mod inconclusive, ALDH1A1 inh inconclusive, HPGD block 6.3µM
Cc1cccc(-c2nnc(SCC(=O)C(C)(C)C)n2C)c1	ALDH1A1 inh 11µM (no result: 12-hLO inh, HPGD block, PNC inhibitor)
Cc1ccc(NC(=S)NNc2ncc(C(F)(F)F)cc2Cl)cc1	LMNA splice mod inconclusive, ALDH1A1 inh 10µM, PNC inhibitor inconclusive
Cc1ccccc1CNS(=O)(=O)c1ccc2c(c1)OCCO2	HPGD block 25.1µM, PNC inhibitor -118.9
CCC(C)NC(=O)c1sc2nc3n(c(=O)c2c1C)CCC3 (configuration not stated)	none (no result: ALDH1A1 inh, 12-hLO inh, HPGD block, PNC inhibitor)
COc1ccc(C(=O)/C=C/c2ccc(OC3CSC3)cc2)cc1OC	LMNA splice mod inconclusive, ALDH1A1 inh inconclusive, HPGD block 14.1µM
Cc1ccc(/C=C/C(=O)NCc2ccc3c(c2)OCO3)o1	ALDH1A1 inh inconclusive, HPGD block inconclusive
C/C(=N\[N+](C)(C)C)c1ccc(C)c(C)c1	none (no result: LMNA splice mod, PNC inhibitor)
O=C(COc1ccccc1Cl)N1CCN(c2ccc([N+](=O)[O-])c(N3CCOCC3)c2)CC1	LMNA splice mod inconclusive, ALDH1A1 inh 11µM, PNC inhibitor inconclusive
C=C(C)C(=O)C1CCCCC1	none (no result: LMNA splice mod, 12-hLO inh, PNC inhibitor)
Cc1cc(NC(=O)CN2CCOCC2)n(-c2nc3ccccc3s2)n1	ALDH1A1 inh 22µM
CCOc1ccc2sc(NS(=O)(=O)c3ccc(OC)c(OC)c3)nc2c1	ALDH1A1 inh inconclusive, HPGD block 15.8µM
CC(C)(C)c1ccc(C(=O)NCC(c2ccco2)S(=O)(=O)c2ccccc2)cc1 (configuration not stated)	none (no result: ALDH1A1 inh, 12-hLO inh, HPGD block, PNC inhibitor)
O=S(=O)(NCCSCc1ccc(Cl)cc1Cl)c1ccc2c(c1)OCCO2	ALDH1A1 inh inconclusive
O=C(O)c1cnc(-c2ccccc2)nc1Sc1cccc(Cl)c1	HPGD block 22µM, PNC inhibitor inconclusive
Cn1c(=O)c(-c2ccccc2)nc2cnc(OCc3ccccc3)nc21	ALDH1A1 inh inconclusive (no result: 12-hLO inh, HPGD block, PNC inhibitor)
O=C1C2C3C=CC([C@@H]2C(=O)N1C1CCCCC1)[C@H]1C(=O)N(C2CCCCC2)C(=O)C31 (some centres not stated)	ALDH1A1 inh 1.4µM
CC(C)CC1C(C#N)=C(N)Oc2n[nH]c(-c3ccccc3)c21 (configuration not stated)	ALDH1A1 inh inconclusive, PNC inhibitor -100
CC[C@@H](CS(=O)(=O)O)[N+](=O)[O-]	none (no result: LMNA splice mod, PNC inhibitor)
COc1ncc2ncc(=O)n(C3CC3)c2n1	ALDH1A1 inh inconclusive (no result: 12-hLO inh, HPGD block, PNC inhibitor)
Cc1ccc2[nH]c(CSc3nnc(NC(=O)COc4ccccc4)s3)cc(=O)c2c1	none (no result: ALDH1A1 inh, 12-hLO inh, HPGD block, PNC inhibitor)
CC1CCN(C(=O)C2CCN(C(=O)c3cc4sccc4n3Cc3ccc(F)cc3)CC2)CC1	LMNA splice mod inconclusive, ALDH1A1 inh 14µM
COc1cccc(CNC(=O)C2CCN(C(=O)N(C)C)CC2)c1	PNC inhibitor inconclusive
COc1cccc(C(=O)/C=C/c2ccc(SC)cc2)c1	LMNA splice mod inconclusive, ALDH1A1 inh 15.8µM
O=C1CC[C@](CCc2nc3ccccc3[nH]2)(c2ccccc2)C(=O)N1	none (no result: LMNA splice mod, PNC inhibitor)
COc1ccc(S(=O)(=O)Nc2ccc(S(=O)(=O)N(C)C)cc2)cc1[N+](=O)[O-]	ALDH1A1 inh 12.6µM
